# From PubChem
# Most compounds without a hit are left out; they make up all but 12% or so of the library.
# Sm TGR inh: inhibitors of Schistosoma mansoni thioredoxin glutathione reductase; Q962Y6; purified TGR, DTNB reduction, TNB absorbance 405 nm; Potency, µM (doses to about 114 µM), inactives show at the highest dose activity change, negative = inhibition, hits mostly inhibitors; 3% of 360,000 active; AID 485364; further: on the % scale 0 is the no-effect control and ±100 the full control effect; nearly all actives have a fitted effect of over 60% in size
#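 First, TGR (20 nM dispensed) and NADPH were mixed with compound. Second, a 15 min room-temperature incubation followed. Third, further NADPH and then DTNB were added to start the reaction. Finally, TNB absorbance was monitored kinetically.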
# SARS PLpro yeast: inhibitors of SARS-CoV papain-like protease in yeast; S. cerevisiae expressing SARS-CoV PLpro, growth rescue; Potency, µM (titrated, usually from 32.9 µM), inactives show top-dose activity, positive = growth rescue, most hits filed as activators; 0.19% of 330,000 active; AID 485353; calls by dose curve; further: 0% is about no effect; nearly all actives have a fitted effect of over 55% in size
# Pf growth 48h: P. falciparum growth inhibition at 48 hours (one generation) | 5.9% of 310,000 active | P. falciparum luciferase growth in erythrocytes, 48 h | Potency, µM (titrated, usually from 28.7 µM), without a hit: top-dose activity change, negative = inhibition, most hits filed as inhibitors | AID 504832; further: on the % scale 0 is the no-effect control and ±100 the full control effect
#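 Read-out is firefly luciferase luminescence from an integrated reporter in P. falciparum, so falling signal marks reduced parasite growth. Infected erythrocytes were at 2% hematocrit and 0.1% parasitemia (final) in Albumax-supplemented RPMI 1640.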
# Pf growth 96h: P. falciparum growth inhibition at 96 hours; P. falciparum luciferase reporter growth, 96 h; Potency, µM (series often up to 28.7 µM), inactives show at the highest dose activity change, negative = inhibition, actives largely listed as inhibitors; AID 504834; 6.9% of 320,000 active; further: on the % scale 0 is the no-effect control and ±100 the full control effect
#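 Luminescence readout: decreased luciferase signal marks inhibited growth of reporter-expressing P. falciparum in infected red cells (2% hematocrit, 0.05% parasitemia final), exposed to compound two generations (96 h, 37 C, 5% CO2).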
# Starred values were filed as active, the others as inactive; ? = inconclusive; . = not tested or not shown. Unless noted, the call rests on the fitted dose curve; in most records, active means well fitted curve in the direction sought with a large enough effect; inconclusive means small, poorly fitted or top-dose-only effect, or another doubt; inactive means no such curve, though single readings can be large; an effect the other way counts as inactive or inconclusive. Potency means the concentration at half of the fitted maximal effect.
SMILES,Sm TGR inh,SARS PLpro yeast,Pf growth 48h,Pf growth 96h
Cc1ccc2oc(=O)n(CCCOc3ccccc3C)c2c1,20%,-1%,23%,-1%
COc1ccccc1N1CCN(C(=O)CCc2c(C)nn(-c3ccc(N4CCCC4)nn3)c2C)CC1,0%,.,.,.
Cc1ccc(S(=O)(=O)N2CCN(C(=S)NCC3CCCO3)CC2)cc1 (centres undefined),0%,4%,3.7µM*,3.3µM*
COc1c(Cl)cc(C(=O)NCc2ccco2)cc1Cl,-7%,-5%,62%,?
CCn1cc(C(=O)O)c(=O)c2cc(F)c(N3CCN(C(=S)NC(=O)c4ccccc4Cl)CC3)cc21,9%,2%,5.2µM*,?
COc1ccc(CN(C(=O)Cc2cccs2)C(C(=O)NC2CCCC2)c2ccncc2)cc1 (centres undefined),0%,-12%,?,15µM*
Cc1ccc(CN2CC(C(=O)N3CCN(S(=O)(=O)c4c(F)cccc4F)CC3)CC2=O)cc1 (centres undefined),0%,-2%,?,?
CCOC(=O)c1[nH]c(C)c(C(=O)N2CCN(c3cccc(Cl)c3)CC2)c1C,-27%,-1%,10µM*,0%
COc1ccc(C)cc1S(=O)(=O)N1CCN(C)CC1c1ccccc1 (centres undefined),0%,0%,-7%,-12%
CCOC(=O)c1c(NC(=O)CN2CCN(C(=O)c3ccco3)CC2)sc2c1CCCC2,-8%,-38%,3.7µM*,115%
COc1ccc(C2=NOC3(CC(=O)N(c4ccc(F)cc4)C3=O)C2)cc1 (centres undefined),20µM*,0%,?,?
Cc1nc(N2N=C(c3ccc(Cl)cc3)CC2c2ccco2)sc1C(=O)N(C)C (centres undefined),?,2%,?,?
COc1ccccc1C(=O)OCc1cc(=O)n2nc(C3CCCCC3)sc2n1,-1%,.,.,.
CCOC(=O)c1ccc(NC(=O)CSc2c(C(C)C)cnc3c2c(=O)n(C)c(=O)n3C)cc1,-1%,.,.,.
Cn1c(=O)n(C)c2cc(NC(=O)CSc3nc4ccccc4c(=O)[nH]3)ccc21,6%,-2%,-8%,186%
Cc1ccc(S(=O)(=O)c2nc(S(=O)(=O)c3ccc(C)cc3)c(NCc3ccco3)s2)cc1,-34%,3%,?,13µM*
COc1ccc(OC)c(CCNC(=O)c2c(C)oc3ncn(CC(C)C)c(=O)c23)c1,12%,.,.,.
O=C(OCc1cc(Cl)ccc1OC(F)F)c1ccc([N+](=O)[O-])o1,13µM*,-24%,-6%,20%
CCOC(=O)C1CCN(Cc2ccc(Cl)c(Cl)c2)CC1,2%,13%,.,-1%
CCN(CC)S(=O)(=O)c1ccc(OC)c(NC(=O)/C=C/c2ccco2)c1,3.2µM*,1%,-17%,-22%
COc1cc(Cl)c(C)cc1NC(=O)c1ccc2c(SCC(=O)O)c3c(nc2c1)CCCC3,-2%,-1%,?,32%
CCCCN(C)CCNC(=O)c1cn(C)c(=O)c2c1c1ccccc1n2C,45µM*,3%,-24%,32%
CCN(CC)c1cc(C)c2cc(NC(=O)c3ccccc3OC)ccc2n1,-6%,1%,?,9.3µM*
COc1cc(CN(C(=O)c2ccc(OC(C)C)cc2)c2ccccn2)cc(OC)c1OC,2%,.,.,.
CCOC(=O)c1c(NC(=O)CN2CCOCC2)sc(C(=O)NC)c1C,-1%,1%,.,?
SMILES,Sm TGR inh,SARS PLpro yeast,Pf growth 48h,Pf growth 96h
COC(=O)COC(=O)CC(CC(N)=O)c1ccccc1 (centres undefined),-2%,0%,0%,9.3µM*
CCN(CC)c1ccc(S(=O)(=O)N2CCCCC2)cc1NC(=O)C1CCC1,50µM*,-4%,?,?
CC(=O)c1ccc(N2CCN(C(=O)C3CCN(S(=O)(=O)c4cccc5nonc45)CC3)CC2)cc1,6%,.,.,.
O=C(C1=C[C@@H](c2csc3ccccc23)C[C@@H](OCCCCO)O1)N1CCN(Cc2ccc3c(c2)OCO3)CC1,-10%,-1%,?,12µM*
CCn1c(=O)c([N+](=O)[O-])c(Cl)c2ccccc21,0.79µM*,-6%,9%,?
COc1ccccc1/C=N/OCc1cc(C(C)=O)ccc1OC,11µM*,-3%,-16%,8%
CC(C)CC(NC(=O)C(CO)NC(=O)C1CCC(=O)N1)C(N)=O (centres undefined),-1%,0%,1%,10µM*
CC[C@@]12C(=O)N(c3cccc(F)c3)C(=O)N1[C@H](c1ccc(Cl)cc1)[C@@H]1C(=O)N(C3CCCCC3)C(=O)[C@@H]12,2%,-12%,?,?
CCOc1ccc(-c2nnn(CC(=O)c3ccc4c(c3)OCCO4)n2)cc1,-7%,1%,-14%,?
Cc1onc(-c2c(Cl)cccc2Cl)c1C(=O)N/N=C(\N)COc1ccc(Cl)cc1,1%,?,2.3µM*,?
